Nrf2 ARE act: activators of Nrf2 (ARE) signaling | AREc32 ARE-luciferase reporter (MCF7-derived line), luminescence, 24 h | Potency, µM (series often up to 46.1 µM), for the others: top-dose activation, actives largely listed as activators | 410,000 compounds, 0.31% hits | AID 624171; further: potency means the concentration at half of the fitted maximal effect; % of control where 0% means no effect; nearly all actives have a fitted effect of over 65% in size
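For detection, Steady-Glo was added and plates sat 30 min at RT; before that, AREc32_Fluc cells grown overnight in OPTI-MEM/5% FBS had been treated with 23 nL compound for 24 hr at 37 deg C.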
ELG1 repair inh: ELG1-dependent DNA repair inhibition | HEK293T ELG1-luciferase reporter, luminescence, 16 h; DNA damage induced by 5-fluorouridine | 330,000 compounds, 2.3% hits | Potency, µM (top dose mostly 46.1 µM), without a hit: top-dose activity change, negative = inhibition, most hits filed as inhibitors | AID 504467; further: potency means the concentration at half of the fitted maximal effect; on the % scale 0 is the no-effect control and ±100 the full control effect; nearly all actives have a fitted effect of over 55% in size
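Overnight (16 hr) co-exposure of 2,000 cells/well to 5-fluorouridine and compound at 37 °C preceded detection. Luciferase was quantified via ONE-Glo luminescence; loss of signal denotes inhibition.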
BRCA1 expr up: activators of BRCA1 expression; MCF7-BRCA1-FFLuc reporter, luminescence, 48 h; response scale: scaled: vehicle 0%, 10 µM genistein 100%; Potency, µM (titrated, usually from 46.1 µM), inactives show at the highest dose activation, hits mostly activators; 380,000 compounds, 1.1% hits; further: potency means the concentration at half of the fitted maximal effect; nearly all actives have a fitted effect of over 80% in size
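Activators of BRCA1 expression were detected as increased firefly luciferase luminescence in engineered MCF7 cells after 48 h compound incubation. Signals were scaled to genistein 10 microM as full activation.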
IL2 activator: activators of IL-2; IL-2 activation reporter assay, cell-based qHTS; stimulated with anti-CD3/CD4/CD28 beads; in transgenic mouse T cells; activation, % (series mostly up to about 46 µM); 360,000 compounds, 0.065% hits; AID 652025; in the data active means activation above about 50%; inconclusive means mostly about 30% to 49%; further: 0% is about no effect
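Screening format: compound pinned onto unstimulated transgenic mouse T cells, 60 min incubation, then anti-CD3/anti-CD4/anti-CD28 bead stimulation for 18 hours at 37 degrees C, followed by EGFP and DsRed detection.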
Active calls of the source: *. Compounds with a hit are over-represented: about 3.1% of the library has one in this group of screens. Unless noted, the call rests on the fitted dose curve; in most records, active means well fitted curve in the direction sought with a large enough effect; inconclusive means small, poorly fitted or top-dose-only effect, or another doubt; inactive means no such curve, though single readings can be large; an effect the other way counts as inactive or inconclusive.

Cc1nc2sccn2c(=O)c1S(=O)(=O)Nc1cc(C(F)(F)F)ccc1Cl was read as Nrf2 ARE act 1%.
`C/C(N)=C(/C#N)C(=O)CSc1nc2ccccc2c(=O)n1CCCO` gave Nrf2 ARE act 0%, ELG1 repair inh -2%, BRCA1 expr up -21% and IL2 activator -3.
`Cc1ccc(CNc2ncnc3ccc(-c4ccc(CO)o4)cc23)o1` gave Nrf2 ARE act 1%, BRCA1 expr up -53% and IL2 activator -1.
`CN(c1ccccc1)S(=O)(=O)c1cccc(NC(=O)c2cc(=O)c3ccccc3o2)c1` gave Nrf2 ARE act -1%, ELG1 repair inh 15µM*, BRCA1 expr up -37% and IL2 activator -1.
For Cc1ccc(OCC(=O)Nc2ccc(-c3nc4ccc(C)cc4o3)cc2)cc1 the results were Nrf2 ARE act 3% and BRCA1 expr up 0.89µM*.
CCOc1ccc(NC(=O)Cn2nnc(C(=O)NCCc3ccccc3)c2N)cc1 was read as Nrf2 ARE act 0% and BRCA1 expr up 19%.
`O=C(NC1=NCCS1)c1ccc(Br)s1` gave Nrf2 ARE act 0%, ELG1 repair inh inconclusive, BRCA1 expr up 3.2µM* and IL2 activator -1.
Screening COc1ccc(OC)c(NC(=O)CC2C(=O)NCCN2C(=O)C(F)(F)F)c1 (centres undefined) returned Nrf2 ARE act 0%.
`CCN(CC)CCCNC(=O)CCCn1ncn2c(cc3occc32)c1=O` gave Nrf2 ARE act -1%.
CC1(Cc2cccc(C(F)(F)F)c2)C(=O)Nc2ccc(-c3ccc(F)c(Cl)c3)cc21 (centres undefined) was read as Nrf2 ARE act -3%, BRCA1 expr up -65% and IL2 activator -1.
`CCOc1ccc(C(=O)OCc2cc(=O)n3nc(C(C)C)sc3n2)cc1` gave Nrf2 ARE act 3% and BRCA1 expr up -11%.
Screening CC(C)Oc1ccc(CNC(=O)c2ccc(NC(=O)N3CCSc4ncccc43)cc2)cc1 returned Nrf2 ARE act 3%.
`O=C(c1ccccc1)c1ccc(OCC(O)CN2CCN(S(=O)(=O)N3CCCCC3)CC2)cc1` (centres undefined) gave Nrf2 ARE act 4%, ELG1 repair inh 18µM*, BRCA1 expr up -67% and IL2 activator 1.
`COc1ccc(CC(=O)Nc2c(C(=O)Nc3ccc(F)cc3)oc3ccccc23)cc1OC` gave Nrf2 ARE act 1% and BRCA1 expr up 36%.
For Cc1cccc(Nc2nnc(-c3ccc(N4CCOCC4)c([N+](=O)[O-])c3)c3ccccc23)c1 the results were Nrf2 ARE act 0%, ELG1 repair inh 8.2µM*, BRCA1 expr up -31% and IL2 activator -4.
CCCOC(=O)c1ccc(Oc2cn[nH]c2-c2ccc(OCC(=O)NN)cc2O)cc1 was read as Nrf2 ARE act 1%, ELG1 repair inh 18µM*, BRCA1 expr up -24% and IL2 activator -1.
`Cc1cccc2sc(NC(=O)C3CCN(C(=O)c4ccco4)CC3)nc12` gave Nrf2 ARE act inconclusive, ELG1 repair inh 13µM*, BRCA1 expr up -28% and IL2 activator 0.
Screening O=C(O)[C@@H]1CCCN(S(=O)(=O)c2cccc3cccnc23)C1 returned Nrf2 ARE act -1%, ELG1 repair inh 21%, BRCA1 expr up -6% and IL2 activator 1.
Screening O=C(/C=C/c1ccc(C(F)(F)F)cc1)OC(C(=O)NC1CC1)c1ccccc1 (centres undefined) returned BRCA1 expr up -3%.
Screening Cc1cccc(C)c1OCc1nc2ccccc2[nH]1 returned Nrf2 ARE act 3%, ELG1 repair inh -15%, BRCA1 expr up -3% and IL2 activator -2.
Screening CC1Sc2ccc(C(=O)OCc3ccccc3Cl)cc2NC1=O (centres undefined) returned Nrf2 ARE act 1%, ELG1 repair inh inconclusive, BRCA1 expr up 6.3µM* and IL2 activator -1.
`CCCc1nnc(NC(=O)CCC(=O)Nc2ccc(Cl)cc2)s1` gave Nrf2 ARE act -1%, ELG1 repair inh inconclusive, BRCA1 expr up -1% and IL2 activator -2.
`Cc1ccc(-c2nn(C)c(=O)c3ccccc23)cc1CNC(=O)c1ccccc1` gave Nrf2 ARE act 6%, ELG1 repair inh 16µM*, BRCA1 expr up -35% and IL2 activator -4.
Screening COc1c(C)cc(C(=O)C2CCCN(C(=O)CCc3scnc3C)C2)cc1C (centres undefined) returned Nrf2 ARE act -1%, ELG1 repair inh 12µM*, BRCA1 expr up -18% and IL2 activator -2.
Cc1cccc(OCCCCn2nnc3sc4c(c3c2=O)CCC(C)C4)c1 (centres undefined) was read as Nrf2 ARE act -1%.
Screening O=C(NCc1ccco1)c1cc(-c2ccccc2)c(N2CCOCC2)s1 returned Nrf2 ARE act 8%, ELG1 repair inh 21µM*, BRCA1 expr up -44% and IL2 activator -1.
CC(=O)n1cc([C@H]2C=C(C(=O)N3CCN(Cc4ccccc4)CC3)O[C@@H](OCCCCO)C2)c2ccccc21 was read as Nrf2 ARE act 4%, ELG1 repair inh -6%, BRCA1 expr up 0% and IL2 activator 0.
Screening COC(=O)c1ccc(CNC(=O)c2cc(COc3cncc(Cl)c3)on2)cc1 returned Nrf2 ARE act -1%, ELG1 repair inh 21µM*, BRCA1 expr up 42% and IL2 activator -4.
Screening O=[N+]([O-])c1ccc2c(c1)C=C/C2=C\c1ccc(C=S)cc1 returned BRCA1 expr up 5.6µM*.
Screening COc1cccc(C(=O)COc2cccc(NC(=O)c3cccc([N+](=O)[O-])c3)c2)c1 returned Nrf2 ARE act 0%, ELG1 repair inh 13µM*, BRCA1 expr up -37% and IL2 activator -1.
For O=C(CSc1nc2ccccc2s1)CSc1nc2ccccc2s1 the results were Nrf2 ARE act 5%, ELG1 repair inh 7%, BRCA1 expr up -2% and IL2 activator 1.
O=C(COc1ccc(/C=N/NC(=O)CSCc2ccc([N+](=O)[O-])cc2)cc1)NCc1ccco1 was read as Nrf2 ARE act 4%, ELG1 repair inh 23µM*, BRCA1 expr up -19% and IL2 activator 2.
`COc1ccccc1CN(C)C(C)C(=O)Nc1cccc(C(C)=O)c1` (centres undefined) gave Nrf2 ARE act 0%, ELG1 repair inh inconclusive, BRCA1 expr up -13% and IL2 activator 0.
COc1ccccc1NC(=O)CSc1ncc2c(n1)-c1ccccc1N(Cc1ccccc1C)S2(=O)=O was read as Nrf2 ARE act -1%.
For Cc1nc2sc(C(N)=O)c(N)c2c(C)c1CC(=O)c1ccccc1 the results were Nrf2 ARE act 0%, ELG1 repair inh inconclusive, BRCA1 expr up 11µM* and IL2 activator -1.
For O=C(C1CCCN(c2ncnc3c2nc2n3CCCCC2)C1)N1CCN(c2ccccc2)CC1 (centres undefined) the results were Nrf2 ARE act 0%, ELG1 repair inh inconclusive, BRCA1 expr up -11% and IL2 activator 0.
For CCCCN(CC)CCCn1cnc2c([nH]c3ccc(Cl)cc32)c1=O the results were Nrf2 ARE act 0% and BRCA1 expr up -10%.

Source: PubChem BioAssay
